In PubChem BioAssay (NCATS):
Several values for one entry are separate records, joined by “and”; a condition that tells them apart may be missing. Identical values can stand only once. Inconclusive results are not listed. Values without a mark were called inactive. Activity calls are given as the source filed them. Calls come from the whole dose curve; as a rule, active = well fitted inhibition curve with a large enough effect; inconclusive = small, poorly fitted or top-dose-only effect; inactive = flat fitted curve, though single readings scatter.

System: CRL-7250
Assay: Cytotoxic Profiling of Annotated Libraries Using Quantitative High-Throughput Screening (AID 1296008); note: nearly all actives have a fitted effect of over 60% in size
Settings: Five cell lines viability, CellTiter-Glo ATP luminescence, 48-72 h; max response: hits give low values
Procedure, shortened: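 Cytotoxicity was measured as CellTiter-Glo ATP luminescence, read after 10 min at room temperature. Compound treatment of the cells lasted 48 or 72 hr at 37 degrees Celsius in a qHTS format.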
% is set by controls: 0 for no effect and ±100 for the full control effect; potency is the fitted concentration of half-maximal effect.

COc1cccc2nc(-c3cccs3)nc(NN3C(=O)C=C(C)C3=O)c12
Potency: 2.09 µM (active) and 6.51 µM (active)

COc1cccc2c(NCc3ccccc3)nc(-n3c(N)nc4ccccc43)nc12
Potency: 8.33 µM (active)

Cc1[nH]c2ccccc2c1CCNCc1ccc(C=CC(=O)NO)cc1
Potency: 1.05 µM (active)

CC(O)C1C(=O)N2C(C(=O)O)=C(SC3CNC(C(=O)N(C)C)C3)C(C)C12 (configuration not stated)
max response: -9.97% and 0.421%

CC(C)(C)c1cc(NC(=O)Nc2ccc(-c3cn4c(n3)sc3cc(OCCN5CCOCC5)ccc34)cc2)no1
max response: -10.2% and -19.2%

CC1(C)OC2=C(C(=O)c3ccccc3C2=O)[C@H](NCc2ccccc2)[C@H]1O
Potency: 16.6 µM (active)

CC(=O)c1c(C)c2cnc(Nc3ccc(N4CCNCC4)cn3)nc2n(C2CCCC2)c1=O
max response: -3.02%

Nc1nc(-c2nn(Cc3ccccc3F)c3ncccc23)nc(N)c1N1CCOCC1
max response: -1.46%

O=C(O)[C@H](Cc1c[nH]c2ccccc12)N1C(=O)c2ccccc2C1=O
outcome: inactive

O=C(O)C1(Cc2cccc(Nc3nccs3)n2)CCC(Oc2cccc(Cl)c2F)CC1 (configuration not stated)
max response: -5.96% and -3.26%

COc1cc2c(Oc3ccc(NC(=O)C4(C(=O)Nc5ccc(F)cc5)CC4)cc3F)ccnc2cc1OCCCN1CCOCC1
Potency: 10.5 µM (active) and 8.2 µM (active)

COc1cc(-c2nn(C3CCC(N4CCN(C(C)=O)CC4)CC3)c3ncnc(N)c23)ccc1NC(=O)c1cc2ccccc2n1C (configuration not stated)
max response: -38.4%

C=C1C(=CC=C2CCC[C@]3(C)[C@@H]([C@H](C)C=C[C@H](C)C(C)C)CC[C@@H]23)C[C@@H](O)C[C@@H]1O
max response: -0.207%

Clc1ccc2ncc(-c3cccc(NC4CNC4)n3)n2c1
outcome: inactive

C=CCn1c(=O)c2cnc(Nc3ccc(N4CCN(C)CC4)cc3)nc2n1-c1cccc(C(C)(C)O)n1
max response: -7.63%

CN1CCN(Cc2ccc(NC(=O)Nc3ccc(Oc4cc(NC(=O)C5CC5)ncn4)cc3)cc2C(F)(F)F)CC1
Potency: 418 nM (active) and 1.3 µM (active)

Cc1ccc(C(=O)Nc2cccc(C(F)(F)F)c2)cc1-c1ccc2nc(NCCN3CCOCC3)ncc2c1
Potency: 4.18 µM (active) and 7.31 µM (active)

C=CC(=O)N1CCC[C@@H](n2nc(-c3ccc(Oc4ccccc4)cc3)c3c(N)ncnc32)C1
max response: 2.95%

Nc1cc(C(F)(F)F)c(-c2cc(N3CCOCC3)nc(N3CCOCC3)n2)cn1
Potency: 2.06 µM (active)

CCN(CC)CCNC(=O)c1ccc2nc(-c3ccccc3)c(-c3ccc(CN4CCC(n5c(=O)[nH]c6ccccc65)CC4)cc3)nc2c1
Potency: 9.35 µM (active)

CC[C@@H]1C(=O)N(C)c2cnc(Nc3ccc(C(=O)NC4CCN(C)CC4)cc3OC)nc2N1C1CCCC1
Potency: 2.64 µM (active)

Cc1nc(N)ncc1-c1nc(N2CCOCC2)c2sc(C(C)(C)O)cc2n1
Potency: 2.59 µM (active)

CC(C)[C@H](C(=O)Nc1ccc(C(=O)NO)cc1)c1ccccc1
Potency: 4.18 µM (active)

COc1cc(=C2C=c3ccccc3=N2)[nH]c1=Cc1[nH]c(C)cc1C
Potency: 11.8 µM (active)

O=C(Nc1cc(C(F)(F)F)cc(C(F)(F)F)c1)c1cc(Cl)ccc1O
Potency: 3.72 µM (active) and 3.26 µM (active)

CC(C)(C)c1cc(C(C)(C)C)c(NC(=O)c2c[nH]c3ccccc3c2=O)cc1O
outcome: inactive

CC(C)=CCCC(C)=CCCC(C)=CCSc1ccccc1C(=O)O
Potency: 0.148 µM (active)

CCN(CC)CCCCNc1ncc2cc(-c3cc(OC)cc(OC)c3)c(NC(=O)NC(C)(C)C)nc2n1
Potency: 0.264 µM (active)

Cc1cn2cc(C(=O)N(C)CCO)cc(N[C@@H]3CCOc4cccc(C)c43)c2n1
max response: -0.414% and 0.78%

Cc1nc(Nc2n[nH]c3c2CN(C(=O)N[C@H](CN(C)C)c2ccccc2)C3(C)C)c2sccc2n1
Potency: 1.18 µM (active) and 130 nM (active)

COc1cc2c(Oc3ccc(-c4cnc(Nc5ccc(F)cc5)n(C)c4=O)cc3F)ccnc2cc1OCCCN1CCOCC1
Potency: 13.2 µM (active)

C[C@@H]1CN(CC(=O)Nc2ccc3c(c2)Cc2cccc(-c4cc(=O)cc(N5CCOCC5)o4)c2S3)C[C@H](C)O1
max response: -2.3%
